According to PubChem BioAssay AID526 (National Center for Advancing Translational Sciences (NCATS), 2006):
In all, about 67,000 compounds went through this assay and fewer than 10 were called active. The call rests on the fitted dose curve; in most records, active means well fitted activation curve with a large enough effect (not every such curve was filed as active); inconclusive means small, poorly fitted or top-dose-only effect, or another doubt; inactive means no such curve, though single readings can be large or run the other way. Only a sample is shown.

Assay: Ubiquitin-GFP Assay
Conditions: Ubiquitin-GFP reporter cells, proteasome inhibition, GFP fluorescence, untreated = 0%, 10 µM MG-132 = 100%; series mostly up to 45.9 µM; activation (GFP accumulation): at the top concentration
Text: NIH Chemical Genomics Center [NCGC]
NIH Molecular Libraries Screening Centers Network [MLSCN]
The ubiquitin-proteasome pathway is present within all eukaryotic cells and plays roles in normal cellular functions and disease-related dysfunction. Proteins are tagged with a poly-ubiquitin chain that targets them for the proteasome, a multimeric protease, that degrades the protein into peptides and free ubiquitin. The proteasome has a key role in regulating cell cycle and growth and is known to control the levels of cyclins and CDK inhibitors as well as tumor suppressor proteins. Additionally, the activation of NF- B is controlled by ubiquitin-labeling and degradation of the inhibitory protein I B . […] With this in mind, proteasome inhibitors such as MG-132 and PS-341 have been used to inhibit tumor cell growth.
A cellular assay for ubiquitin-proteasome function was used to find chemical probes of this pathway. The assay used an ubiquitin-GFP construct expressed in U2OS cells (BioImage). Under basal conditions little GFP can be detected as it is degraded by the proteasome. However, treatment of the cells with a proteasome inhibitor such as MG-132 results in a rise in GFP levels that can be detected in as little as four hours. We used the Acumen-Explorer laser plate cytometer having a 488 nm laser as an excitation light source to detect the GFP. Compounds were screened in 1536-well plates using qHTS with a concentration-titration series range that varied from 46 uM to 2.9 nM.
NCGC Assay Protocol Summary:
Cells (U20S ps 2042) expressing ubiquitin (G76V-GFP) were maintained in DMEM with Glutamax-1 and high glucose, 10% FBS, 1% (v/v) penicillin-streptomycin, 0.5 mg/mL Geneticin (G418). The cells were seeded in 1536-well plates using a solenoid-based dispenser at 700 cells/5ul in DMEM medium with Glutamax-1 and high glucose containing 0.5% FBS, w/o phenol red, 25 mM HEPES. The plates were incubated at 37 °C/5% CO2 overnight. Then 23 nl of MG-132 in DMSO was added to the control wells at a final concentration of 10 uM. Next, 23 nL of library compounds in DMSO were added to the sample wells. The plates were incubated for 4 hrs at 37 °C/5% CO2. Following this incubation the plates were read on the Acumen using a cell object definition of 15 to 100 um in width and depth and a window of Total Intensity of between 77,200 and 2,720,000 FLU to enumerate GFP-expressing cells.
The %Activity was determined from the basal and MG-132 treated control wells. %Activity was determined by normalizing to the difference in signal between basal cells (0% Activity) and cells incubated with 10 uM of the proteasome inhibitor MG-132 (100% Activity). Concentration-response curves were fitted to the signals arising from the GFP fluorescence.
Assay Protocol Summary Table
Sequence Parameter Value Description
2. Time O/N 37C incubation
4. Compound 23 nL Libraries (46 uM to 2.9 nM)
5. Time 4 hr 37C incubation
6. Detector Acumen Total Intensity, GFP fluorescence (488 ex/515 em)
Keywords: NIH Roadmap, MLSCN, MLI, MLSMR, BioImage, proteasome, ubiquitin-GFP, qHTS, NCGC

Activation (GFP accumulation), inactive:
Cc1cc(=O)n2nc(N3CCCC(C(=O)N4CCN(C)CC4)C3)sc2n1 (stereo not drawn) -0.855%
CN(C)C(=O)/N=N\C(=O)N(C)C 0.779%
CCCC(CCC(=O)OC)(C(=O)OCC)c1csc(N)n1 (stereo not drawn) -4.11%
O=C(CSC1=NCCS1)Nc1nc(-c2ccccc2)cs1 -15.6%
COc1ccc(OC)c(C(=O)CSc2nnc(-c3cccs3)o2)c1 0%
Cc1ccc2cccc(O)c2[n+]1[O-] -6.52%
COc1ccc(OC)c(NC(=O)CSc2nc3cccnc3n2C)c1 -1.06%
CCCCC(=O)Nc1ccc(C(=O)NCCCn2ccnc2)cc1 -2.04%
CN1[C@H]2CC(OC(=O)[C@@H](CO)c3ccccc3)C[C@H]1[C@H]1O[C@H]12 (stereo partly drawn) 0.807% [at 20.5 µM]
Nc1ccc2c3c(cccc13)C(=O)NC2=O -1.64%
Cc1ccc(Cn2ccc(NC(=O)C3C4CCC(C4)C3C(=O)O)n2)cc1 (stereo not drawn) 13.5%
Cc1cccc(N2CCN(Cc3c(C)n(C)n(-c4ccccc4)c3=O)CC2)c1C -18.2% [at 9.17 µM]
Cc1onc(-c2ccccc2Cl)c1C(=O)NCCn1ccc2ccccc21 16%
CCOC(=O)c1cc(-c2ccc(Cl)s2)nc2c1c(C)nn2C -2.17%
COc1nc(NCc2ccc(Cl)cc2)nc(OC)n1 -9.93% [at 9.17 µM]
COc1ccc(-c2cc(C(F)(F)F)nc(SCCC(=O)NCc3ccco3)n2)cc1 -4.87%
COC(=O)C(C)Sc1ccc2nnc(-c3cccc(F)c3)n2n1 (stereo not drawn) 11.7%
CCNc1ncc2nc(CCc3ccccc3)c(=O)n(-c3ccc(OC)cc3)c2n1 -0.0408%
Cc1nnc(C)n1/N=C/c1ccc(C(C)C)cc1 1.85%
O=C(CN1CCN(C2CCCCC2)CC1)Nc1ccccc1N1CCCCC1 -0.833%
CS(=O)(=O)N1CCC2(CCN(c3ccncc3)CC2)CC1 -4.81%
COc1ccccc1NC(=O)CSc1nnc(Cc2cccn2C)n1-c1ccc(F)cc1 6.14%
CNC(=O)CN1C(=O)c2ccccc2S1(=O)=O 12.9%
Oc1c(CN2CCOCC2)ccc(CN2CCOCC2)c1O -4.99% [at 9.17 µM]
Cc1cc(C)c2nc3c(c([C@H](O)[C@@H]4CCCCN4)c2c1)CC/C3=C/c1ccc(Cl)cc1 1.75% [at 9.17 µM]
O=C(Nc1c[nH]c(=O)[nH]c1=O)Oc1ccccc1 7.84% [at 9.17 µM]
CC(=O)Nc1nc(C)c(Cc2ccccc2)c(=O)[nH]1 -8.77%
O=C(NC(c1ccccc1)c1ccccc1)N1CCN(CCO)CC1 -0.276%
O=C(c1cnccn1)N1CCC2(CCN(Cc3cc(C(F)(F)F)cc(C(F)(F)F)c3)CC2)CC1 -15.1%
CC1(C)NC(=O)N(CCOc2cccc(Oc3ccccc3)c2)C1=O 15%
Cc1ccccc1NC(=O)c1cnn(-c2ccccc2)c1NC(=O)c1ccco1 -3.93%
c1ccc(CSCCc2ccncc2)cc1 0.403% [at 9.17 µM]
CCOC(=O)c1cc2cc(C)ccc2[nH]1 2.14%
Cn1c(=O)cc(OCCCC(=O)N2CCN(c3ccccn3)CC2)c2ccccc21 15.3%
COc1ccccc1-n1c(CNC(=O)c2ccccc2)nnc1SCC(=O)Nc1nnc(C)s1 -3.39%
COc1ccccc1-c1nc(NCCNC(C)=O)c2ccccc2n1 2.52%
CCc1ccc(-c2nnn(Cc3nc4ccccc4s3)n2)cc1 -6.9%
CC(=O)OCC(=O)[C@@]1(O)CC[C@@H]2[C@H]3CCC4=CC(=O)C=C[C@]4(C)[C@]3(F)[C@@H](O)C[C@@]21C 14% [at 20.5 µM]
CCC(=O)N1c2ccc(S(=O)(=O)CCC(=O)N3CCN(c4ccccc4)CC3)cc2CC1C (stereo not drawn) 2.7%
CN(C)c1nc2n(c(=O)n1)CCO2 -3.46%
c1ccc(CCN2CCN=C2Cc2ccccc2)cc1 -3.08% [at 9.17 µM]
COc1ccccc1N1CCN(C(=O)c2cc(-c3ccc(Cl)c(Cl)c3)on2)CC1 -2.38%
Cc1nc(NC(=O)CCC(=O)O)sc1C(=O)N(C)C 2.7%
CN1CCN(CCCNC(=O)c2cc3c(=O)oc4ccccc4c3s2)CC1 -2.5%
COc1ccc(CC(=O)Nc2nc3n(n2)C(c2ccccc2)CC(=O)N3)cc1OC (stereo not drawn) 4.29%
COc1c(C)c2c(c(O)c1C/C=C(\C)CCC(=O)O)C(=O)OC2
CN(C)CCSS(=O)(=O)O 9.1% [at 9.17 µM]
CCCn1c(C)nc2c(NCCCCN(CC)CC)nc(C)nc21 -5.45%
CCOC(=O)N1CCN(C(=O)Cc2ccc(-n3c(=S)[nH]c4ccccc4c3=O)cc2)CC1 -2.38%
CCN(CC)CCCCn1c(-c2ccccc2)nc2c(N3CCOCC3)nc(C)nc21 3.9%
CCN(Cc1ccncc1)C(=O)c1cccc(S(=O)(=O)N2CCOCC2)c1 -14.4%
CN(C)CC/C=C1\c2ccccc2CSc2ccccc21 6.11% [at 20.5 µM]
CC[C@@H]1Cc2cc(O)ccc2C2=C1c1ccc(O)cc1C[C@H]2CC -4.8%
COc1ccc(C(=O)n2nc(-c3ccc(C)cc3)nc2N)cc1OC 3.88%
O=C(C1CCC1)N1CCc2cc(S(=O)(=O)NCc3cccnc3)ccc21 -8.71%
CC(C)CNC(=O)c1cc(-c2ccc(Br)cc2)on1 -3.89%
CCn1c(CNC(=O)c2ccc(OC)c(OC)c2)nnc1SCC(=O)Nc1ccccc1 6.19%
COCCNC(=O)c1snc2ccc(Cl)cc12 -1.98%
O=C(c1cc(C(F)(F)F)cc(C(F)(F)F)c1)N1CCC[C@@]2(CCN(c3ccccn3)C2)C1 -8.01%
COc1ccc(CCNC(=O)CSc2nc(C)nc3c2oc2ccccc23)cc1OC -5.16%
Cc1nnc(SCC(=O)NCc2ccccc2)s1 3.12%
COc1ccc2nccc(C(=O)O)c2c1 -8.23% [at 20.5 µM]
COC(=O)c1cc(NC(=O)CN2CCC(C(N)=O)(N3CCCCC3)CC2)cc(C(=O)OC)c1 -2.5%
COc1ccc(N(Cc2cc3cc(OC)ccc3[nH]c2=O)S(C)(=O)=O)cc1 7.12%
O=C(CN1CCOCC1)N1CCCc2c1c(=O)oc1ccc(OCc3ccccc3)cc21 -1.85%
O=C(O)/C(=C/c1c(C(=O)O)[nH]c2cc(Cl)cc(Cl)c12)c1ccccc1 0%
CCCn1c(-c2ccc(F)cc2)nc2c(NC3CCN(Cc4ccccc4)C3)nc(C)nc21 (stereo not drawn) -1.82%
COc1ccc(N(CC(=O)NC(C)(C)C)C(=O)c2ccco2)cc1 5.4%
CCOC(=O)c1cnc2sccn2c1=O 6.99%
COC(=O)Cn1c(=NC(=O)CSCC(=O)Nc2cc(C)on2)sc2ccccc21 -5.84%
Cc1ccc(C)c2[nH]c(=O)c(CCNC(=O)CC(C)C)cc12 2.17%
COc1cccc(Cn2c(=O)c(C)nc3cnc(Oc4ccccc4)nc32)c1 6.93%
O=c1c(-c2ccc(F)cc2)nc2cnc(N3CCNCC3)nc2n1Cc1cccs1 13.9%
Cc1ccc(SCc2cc(=O)[nH]c(N3CCCCC3)n2)cc1 1%
CC(=O)Oc1ccc(C(=O)Nc2nccs2)cc1 10.5%
CCn1c(=O)cc(SCC(=O)NCc2ccc3c(c2)OCO3)c2ccccc21 -2.7%
Oc1cc2c(cc1O)CN(C(=S)NCCc1ccc(Cl)cc1)CCC2
Cc1ccc(-c2c3c(=O)n(C)c(=O)n(C)c3cn2-c2ccccc2O)cc1 -3.34%
CCCCn1nnnc1NCc1cc(OC)c(OC)c(OC)c1 2.65%
CC(N)=NCc1cccc(CN)c1
CN1C(=O)C[C@H](c2ccccc2)C1=O 12.7% [at 20.5 µM]
Nc1nc2c(ncn2[C@H]2CC[C@@H](CO)O2)c(=O)n1C(=O)c1ccccc1 -2.15% [at 9.17 µM]
Cc1ccc(-n2ncc3c2ncn2nc(-c4ccco4)nc32)c(C)c1 -1.72%
CCCCC(=O)Nc1cc(C)c2c(=O)oc3ccccc3c2n1 0%
Cc1ccc(NC(=O)NCC(c2cccnc2)N2CCOCC2)cc1 (stereo not drawn) 1.97%
COc1cc(C2C(C#N)=C(C)NC3=C2C(=O)CC(C)(C)C3)ccc1O (stereo not drawn) -2.63%
COc1ccc(N2C(=O)c3cccc4cccc(c34)C2=O)nn1 -0.94%
O=C(Nc1nsc(-c2ccccc2)n1)c1ccncc1 3.23%
C[N+](C)(C)CCCCCNCC12CC3CC(CC(C3)C1)C2 -1.3%
CN(C)c1ccnc2sc3c(=O)n(Cc4ccccc4)cnc3c12 5.17%
O=C(O)CN(Cc1ccco1)S(=O)(=O)c1ccccc1 0%
CCOCCCNS(=O)(=O)Cc1ccccc1 5.26%
O=C(O)[C@H](CCc1ccccn1)c1ccccc1 -6.91% [at 9.17 µM]
